The campaign covered roughly 400,000 compounds. About 2,100 (0.53%) were called active. Inconclusive results (about 14%) are left out. No rule for the calls is given here. Only a selection was taken, and actives are over-represented in it overall.
biological target: Ataxin-2 (Homo sapiens) (UniProt Q99700); assay: qHTS for Inhibitors of ATXN expression.; assay type: functional
Sequence (Q99700 whole entry): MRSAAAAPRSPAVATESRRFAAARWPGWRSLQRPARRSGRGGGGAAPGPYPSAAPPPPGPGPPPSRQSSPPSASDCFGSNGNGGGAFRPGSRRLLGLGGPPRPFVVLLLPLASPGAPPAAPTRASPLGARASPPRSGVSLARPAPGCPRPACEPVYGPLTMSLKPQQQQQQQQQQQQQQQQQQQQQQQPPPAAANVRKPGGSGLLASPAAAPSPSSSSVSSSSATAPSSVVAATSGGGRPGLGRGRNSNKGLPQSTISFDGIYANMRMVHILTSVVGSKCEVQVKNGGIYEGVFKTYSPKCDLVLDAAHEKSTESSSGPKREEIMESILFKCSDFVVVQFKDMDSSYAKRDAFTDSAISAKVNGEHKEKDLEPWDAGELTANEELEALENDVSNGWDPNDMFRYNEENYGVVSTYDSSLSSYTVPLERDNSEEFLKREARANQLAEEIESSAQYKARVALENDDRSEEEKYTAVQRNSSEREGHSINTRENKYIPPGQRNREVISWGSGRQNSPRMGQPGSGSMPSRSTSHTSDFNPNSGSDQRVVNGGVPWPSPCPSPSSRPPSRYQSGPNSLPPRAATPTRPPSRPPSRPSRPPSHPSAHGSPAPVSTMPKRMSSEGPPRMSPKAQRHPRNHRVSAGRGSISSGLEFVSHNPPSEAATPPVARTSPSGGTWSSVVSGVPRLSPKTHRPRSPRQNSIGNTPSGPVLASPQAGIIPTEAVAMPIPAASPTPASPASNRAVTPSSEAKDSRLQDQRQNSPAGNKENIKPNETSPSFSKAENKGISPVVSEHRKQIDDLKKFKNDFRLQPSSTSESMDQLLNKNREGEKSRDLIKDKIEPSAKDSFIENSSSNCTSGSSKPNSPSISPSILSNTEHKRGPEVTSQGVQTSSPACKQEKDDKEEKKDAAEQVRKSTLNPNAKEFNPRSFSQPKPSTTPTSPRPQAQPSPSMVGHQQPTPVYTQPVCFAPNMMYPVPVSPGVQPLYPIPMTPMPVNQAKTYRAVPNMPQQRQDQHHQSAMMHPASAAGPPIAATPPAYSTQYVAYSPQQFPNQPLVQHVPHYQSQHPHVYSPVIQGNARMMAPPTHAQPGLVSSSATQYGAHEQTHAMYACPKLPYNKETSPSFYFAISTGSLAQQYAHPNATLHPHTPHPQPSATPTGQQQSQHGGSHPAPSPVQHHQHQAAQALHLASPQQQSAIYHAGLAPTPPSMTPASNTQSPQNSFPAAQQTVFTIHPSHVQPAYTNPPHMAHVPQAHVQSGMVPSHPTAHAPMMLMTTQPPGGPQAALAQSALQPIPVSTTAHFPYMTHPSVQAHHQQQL

Row | SMILES | Potency
1 | CCCc1nc2c(C)cc(Br)cn2c1Cc1ccc(C)cc1 | 20 µM (active)
2 | COc1cccc(-c2ccc3c(N)c(C(=O)c4ccc(Cl)cc4)sc3n2)c1 | inactive
3 | N#Cc1ccc(/C=C/C(=O)c2cccnc2)cc1 | 25.1 µM (active)
4 | Cc1nnc(N2CCCC(C(=O)NCCN(C)C)C2)c2nn(-c3ccccc3)c(C)c12 (configuration not stated) | 44.7 µM (active)
5 | NC(=O)CC(NC(=O)Cc1ccc(Br)cc1)c1ccc(NC2CC3CCC2C3)c([N+](=O)[O-])c1 (configuration not stated) | 25.1 µM (active)
6 | Cc1ccc(/C=N/N2CCCCC2)o1 | inactive
7 | CC(=O)c1cnc(SCc2ccc(Cl)cc2)nc1C | inactive
8 | O=C(NCCCCCCCN1CCCCCCC1)C(C1CCCCC1)C1CCCCC1 | 21.2 µM (active)
9 | CCN(CC)CCN(C(=O)CCS(=O)(=O)c1ccccc1)c1nc2c(C)cc(C)cc2s1 | 44.7 µM (active)
10 | CCOC(=O)c1c(CC(C)C)csc1/N=C/C1C(=O)CCCC1=O | inactive
11 | CSC1=NN(c2ccccc2)CN(c2ccccc2)N1C | inactive
12 | O=C(CN1CCCC1)Nc1ccc(Br)cc1 | inactive
13 | CCCCn1c(CNC(=O)C23CC4CC(CC(C4)C2)C3)nnc1SCC(=O)Nc1ccc(C)cc1 | 35.5 µM (active)
14 | O=C(/C=C/c1cn(CC(O)CN2CCCCCC2)c2ccccc12)c1cccs1 (configuration not stated) | inactive
15 | Cc1nnc(NC(=O)CSc2cn(CCNC(=O)c3ccccc3)c3ccccc23)s1 | inactive
16 | Cc1ccc(C(=O)COC(=O)CCC(=O)NC2CCCCC2)cc1[N+](=O)[O-] | inactive
17 | CCCc1nc2ccc(C)cn2c1Cc1ccccc1 | 22.4 µM (active)
18 | Cc1cc(Cl)ccc1C(=O)C1CCCN(C(=O)/C=C/c2cnn(C)c2)C1 (configuration not stated) | inactive
19 | CC(C)(C)c1ccc(OCC(=O)Nc2ccc3c4c(cccc24)C(=O)NC3=O)cc1 | inactive
20 | COc1ccc(-c2cc(=O)oc3c(C)c(O)c(CN(C)C)cc23)cc1 | inactive
21 | COc1ccc(Cl)cc1NC(=O)CN(C)C1CCS(=O)(=O)C1 (configuration not stated) | inactive
22 | Cc1nn(Cc2ccccc2Cl)c(C)c1C(=O)N(C)CC(=O)Nc1cccc(F)c1 | inactive
23 | N#CCC(=O)Nc1ccc(C(=O)NNC(=O)c2ccccc2-n2cccc2)cc1 | inactive
24 | Cn1c(-c2ccc(C#N)cc2)c(C#Cc2ccccc2)c2ccccc21 | inactive
25 | COc1ccc(CCNC(=O)CN(c2ccccc2)S(C)(=O)=O)cc1 | inactive
26 | COc1ccc2c(c1)c(=O)oc1cc(O)ccc12 | inactive

Row | SMILES | Potency
27 | CSc1nc(C(=O)NCc2nc(-c3cccc(NC(=O)c4ccccn4)c3)oc2C)cs1 | inactive
28 | Cc1ccc(-c2cn3nc(-c4ccccc4)c(-c4ccccc4)nc3n2)cc1 | inactive
29 | CCCn1c(CNC(=O)c2cccs2)nc2ccccc21 | inactive
30 | O=C(CSc1nnc2ccc(-c3ccccn3)nn12)Nc1cccc(F)c1 | inactive
31 | CN1CCN(Cc2c(O)ccc3cc(-c4ccccn4)c(=O)oc23)CC1 | inactive
32 | COc1ccc(-c2c(C)c3ccc(O)cc3oc2=O)cc1 | inactive
33 | COCCCn1c(=N)c(C(=O)NCC2CCCO2)cc2c(=O)n3cccc(C)c3nc21 (configuration not stated) | inactive
34 | Cc1noc(C)c1S(=O)(=O)Nc1ccc(C(C)C)cc1 | inactive
35 | C1=C/C(=N\C2CCCCC2)C=C2C1=NC13CCCCC1CC1=C(CCCC1)N23 (configuration not stated) | 35.5 µM (active)
36 | C=Cn1cc[n+](CC(=O)c2ccc(Br)cc2)c1 | inactive
37 | Cc1ccccc1/C=C/c1nc(O)c2ccccc2n1 | 31.6 µM (active)
38 | O=C(c1ccc(F)cc1)C1CCN(C(=O)c2ccccc2F)CC1 | inactive
39 | NNC(=O)c1sccc1OCc1ccc(Cl)cc1Cl | inactive
40 | C[C@H]1CN([C@@H](C)CO)C(=O)c2cccc(NC(=O)Nc3ccc(C(F)(F)F)cc3)c2O[C@@H]1CN(C)S(=O)(=O)c1ccc(Cl)cc1 | 25.1 µM (active)
41 | Cc1ccc(-n2nnc3c(=O)n(CC(=O)N4CCOCC4)cnc32)cc1 | inactive
42 | O=c1cc(-c2ccccc2)c2ccc(O)cc2o1 | inactive
43 | O=C(Cc1ccccc1C(=O)O)Nc1cccc2ccccc12 | inactive
44 | COCCCn1c(=N)c(C(=O)NCC2CCCO2)cc2c(=O)n3cc(C)ccc3nc21 (configuration not stated) | inactive
45 | Nc1cc([N+](=O)[O-])ccc1Nc1ccc(O)cc1 | 44.7 µM (active)
46 | N#C/C(=C(/O)COC(=O)COc1ccc(Cl)cc1)c1nc2ccccc2[nH]1 | 39.8 µM (active)
47 | Cc1cccc(OCC(=O)Nc2ccc3nc(Nc4cccc(Cl)c4)cc(C)c3c2)c1 | inactive
48 | Cc1cccc(CC(=O)N2CCC(N3CCC(C(=O)N4CCOCC4)CC3)CC2)c1 | inactive
49 | O=C(N/N=C/c1c(O)ccc2ccccc12)c1cccc(C(F)(F)F)c1 | inactive
50 | CCOC(=O)N1CCN(C(=O)C2CCN(C(=O)c3ccccc3C)CC2)CC1 | 35.5 µM (active)
51 | CC1=NNC(=O)/C1=C\c1cn(-c2ccccc2)nc1-c1ccc(Cl)cc1 | 10 µM (active)
52 | COC(=O)c1c(NC(=O)c2ccc(S(=O)(=O)N3CCCC(C)C3)cc2)sc2c1CCN(C(C)C)C2 (configuration not stated) | inactive

Source: ChEMBL document CHEMBL1201862, “PubChem BioAssay data set” (2004)
